Screening data (PubChem)
DT40 TDP1 no CPT – qHTS for Inhibitors of human tyrosyl-DNA phosphodiesterase 1 (TDP1): qHTS in cells in absence of CPT. DT40 Tdp1-/- hTDP1 cells, no CPT, ATP luminescence, 48 h. Potency, µM (titrated, usually from 46.2 µM), without a hit: top-dose activity change, negative = growth inhibition, usual class: inhibitors. 15% of 420,000 active; note: potency is the fitted concentration of half-maximal effect; nearly all actives have a fitted effect of over 55% in size
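Cells were dispensed at 400 per well, compounds added by pin tool, plates incubated ≥48 hr at 37 °C, then CellTiter-Glo added for 30 min at room temperature before luminescence reading. Line: DT40 Tdp1-/- complemented with hTDP1; camptothecin omitted.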
VP16 counter – Gal4-VP16 reporter inhibition counter-screen. 3.5% of 310,000 active. Potency, µM (doses to about 53.6 µM), for inactives: top-dose activity, negative = inhibition, most hits filed as inhibitors. Drosophila S2 Gal4-VP16 UAS-luciferase, luminescence, 20 h;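 note: Gal4-VP16 expression switched on by copper sulfate through the metallothionein promoter; potency is the fitted concentration of half-maximal effect; nearly all actives have a fitted effect of over 50% in size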
IL-1B inflam inh – inhibitors of inflammasome signaling (IL-1 beta secretion) | THP-1 LPS/ATP IL-1B secretion, AlphaLISA, 16 h; active compounds read low | activity change, % at 57.5 µM | 4.7% of 360,000 active; in the data active = activity change below about -50%; inconclusive = mostly about -30% to -49%
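THP-1 cells pretreated 1 hr with compounds (up to 57.5 uM final), then stimulated with LPS (250 ng/mL final) plus ATP (1.25 mM final); secreted IL-1B measured by AlphaLISA after 16 hr, decreased signal indicating inhibition.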
DT40 TDP1 CPT – growth inhibition of DT40 Tdp1-/-;hTDP1 cells with camptothecin (screen for TDP1 inhibitors) | chicken DT40 Tdp1-/-;hTDP1 cells + 20 nM CPT, ATP luminescence, 48 h | Potency, µM (top dose mostly 46.2 µM), for the others: at the highest dose activity change, negative = growth inhibition, most hits filed as inhibitors | 12% of 420,000 active | AID 686979; note: potency is the fitted concentration of half-maximal effect; nearly all actives have a fitted effect of over 55% in size
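Chicken DT40 Tdp1-/- cells complemented with human TDP1, 400 cells/well, exposed to compounds plus 20 nM camptothecin for at least 48 h at 37 C; viability read as ATP content by CellTiter-Glo luminescence.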
RORgamma inh – blocks mouse ROR gamma transcriptional activity; Potency, µM (series often up to 53.6 µM), without a hit: top-dose activity change, negative = inhibition, hits mostly inhibitors; Drosophila S2 Gal4-RORgamma UAS-luciferase reporter, 20 h; P51450; 5.4% of 310,000 active; note: potency is the fitted concentration of half-maximal effect; nearly all actives have a fitted effect of over 60% in size
Target sequence (P51450 whole entry, looked up, the tested form may be a part): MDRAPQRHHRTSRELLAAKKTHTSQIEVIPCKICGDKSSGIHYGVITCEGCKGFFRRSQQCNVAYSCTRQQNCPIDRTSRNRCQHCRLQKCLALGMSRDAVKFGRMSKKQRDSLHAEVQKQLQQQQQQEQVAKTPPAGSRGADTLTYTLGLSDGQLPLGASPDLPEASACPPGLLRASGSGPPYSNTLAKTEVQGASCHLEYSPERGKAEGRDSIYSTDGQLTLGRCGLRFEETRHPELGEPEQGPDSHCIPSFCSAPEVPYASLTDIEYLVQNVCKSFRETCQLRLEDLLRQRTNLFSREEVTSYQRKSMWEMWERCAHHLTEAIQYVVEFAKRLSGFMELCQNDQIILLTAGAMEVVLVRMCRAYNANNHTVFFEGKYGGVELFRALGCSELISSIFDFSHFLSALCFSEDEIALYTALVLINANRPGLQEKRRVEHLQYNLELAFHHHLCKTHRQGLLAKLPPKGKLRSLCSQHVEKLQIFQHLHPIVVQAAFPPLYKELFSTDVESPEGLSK
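Compounds are pin-transferred onto Drosophila Schneider cells expressing a copper-inducible Gal4–ROR gamma transactivation domain fusion. After 1 hr, copper sulfate is added to 700 uM final; luciferase is read 20 hr later.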
ELG1 DNA repair – ELG1-dependent DNA repair inhibition | HEK293T ELG1-luciferase reporter, luminescence, 16 h; DNA damage induced by 5-fluorouridine | Potency, µM (titrated, usually from 46.1 µM), for the others: top-dose activity change, negative = inhibition, usual class: inhibitors | 2.3% of 330,000 active | AID 504467; note: potency is the fitted concentration of half-maximal effect; nearly all actives have a fitted effect of over 55% in size
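DMSO vehicle served as the neutral condition. Each well held 2,000 cells given 5-fluorouridine plus compound; after 16 hr at 37 °C/5% CO2, ONE-Glo was added and luciferase measured 30 min later.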
* = called active by the depositor; [ ] = another dose, or the depositor's remark. In the library only some 21% were active in any assay of this set; here they are far more common. Unless noted, calls come from the whole dose curve; as a rule, active = well fitted curve in the direction sought with a large enough effect; inconclusive = small, poorly fitted or top-dose-only effect, or another doubt; inactive = no such curve, though single readings can be large; an effect the other way counts as inactive or inconclusive. % is set by controls: 0 for no effect and ±100 for the full control effect.

Screening CC(=O)[C@@]1(O)CC[C@H]2[C@@H]3C[C@H](C)C4=CC(=O)CC[C@]4(C)[C@H]3CC[C@@]21C returned DT40 TDP1 no CPT 29.1µM*, VP16 counter -1.3%, IL-1B inflam inh inconclusive, DT40 TDP1 CPT inconclusive, RORgamma inh 11.0% and ELG1 DNA repair -1.2%.
`CC1Cc2c(cnc3c2CN(C)CC3)CO1` (stereo unspecified) gave VP16 counter 2.7%[10 µM] and RORgamma inh -9.3%[10 µM].
`CN1C(CC(=O)c2ccccc2)CCCC1CC(O)c1ccccc1` (stereo unspecified) gave DT40 TDP1 no CPT -20.4%, VP16 counter -7.6%, IL-1B inflam inh -18.2, DT40 TDP1 CPT inconclusive, RORgamma inh -3.7% and ELG1 DNA repair -8.2%.
For COc1cc2c(cc1OC)C1C(=O)c3ccc4c(c3OC1CO2)CC(C(C)C)O4 (stereo unspecified) the results were DT40 TDP1 no CPT 0.0326µM*, IL-1B inflam inh -67.7* and DT40 TDP1 CPT 0.184µM*.
For c1ccc(N2CCCC3(CCNCC3)C2)cc1 the results were DT40 TDP1 no CPT inconclusive, VP16 counter 1.4%, DT40 TDP1 CPT inconclusive and RORgamma inh 37.6%.
COc1cc2c(cc1OC)[C@@H]1C(=O)c3ccc4c(c3O[C@@H]1CO2)C[C@H](C(C)C)O4 was read as DT40 TDP1 no CPT 0.164µM*, VP16 counter -18.3%, IL-1B inflam inh inconclusive, DT40 TDP1 CPT 0.259µM*, RORgamma inh 1.8% and ELG1 DNA repair 0.058µM*.
For CN(C)C(=O)Oc1ccc([N+](=O)[O-])cc1 the results were DT40 TDP1 no CPT 12.8%, VP16 counter 12.0%, IL-1B inflam inh 10.9, DT40 TDP1 CPT 10.7%, RORgamma inh -4.2% and ELG1 DNA repair -17.2%.
For COc1cc(/C=C(/C)[N+](=O)[O-])ccc1OCc1ccccc1Cl the results were DT40 TDP1 no CPT 2.91µM*, VP16 counter inconclusive, IL-1B inflam inh -99.3*, DT40 TDP1 CPT 3.26µM*, RORgamma inh 3.98µM* and ELG1 DNA repair inconclusive.
Screening CCOC(=O)CC(SP1(=S)OCC2(CCCCC2)CO1)C(=O)OCC (stereo unspecified) returned DT40 TDP1 no CPT -5.8%, IL-1B inflam inh -6.6 and DT40 TDP1 CPT -1.9%.
`CCOP(=S)(OCC)Oc1ccc(Cl)cc1Cl` gave VP16 counter -8.0% and RORgamma inh 16.6%.
`Cc1noc(C)c1CSCC(=O)Nc1ccc(C#N)c(Cl)c1` gave DT40 TDP1 no CPT inconclusive, IL-1B inflam inh -14.0, DT40 TDP1 CPT inconclusive and ELG1 DNA repair -26.6%.
For CCCSc1nc2ccccc2c(=O)n1-c1ccccc1OC the results were DT40 TDP1 no CPT 20.6µM* and DT40 TDP1 CPT inconclusive.
`COC(=O)C1=C(c2ccc(OC)c(OC)c2)C[C@@H]2CC[C@H]1N2C(=O)N1CCC(C)CC1` gave DT40 TDP1 no CPT 10.3µM*, IL-1B inflam inh 9.2, DT40 TDP1 CPT 20.6µM* and ELG1 DNA repair -13.5%.
`CC[C@]1(C2=NCCN2)Cc2ccccc2O1` gave DT40 TDP1 no CPT -19.6%, VP16 counter -8.8%, DT40 TDP1 CPT 4.8% and RORgamma inh 13.6%.
For COc1ccc(CN2Cc3cnnn3-c3ccccc3C2C)cc1 (stereo unspecified) the results were DT40 TDP1 no CPT 16.4µM*, IL-1B inflam inh 21.2 and DT40 TDP1 CPT inconclusive.
For COc1cc2c(cc1OC)C13CCN4CC5CCOC6CC(=O)N2C1C6C5CC43 (stereo unspecified) the results were DT40 TDP1 no CPT 10.1%, IL-1B inflam inh 30.4 and DT40 TDP1 CPT 8.0%.
CC(=O)NC1CCSC1=O (stereo unspecified) was read as DT40 TDP1 no CPT -0.3%[21.1 µM] and DT40 TDP1 CPT 7.6%[21.1 µM].
